# dFosB act – activators of delta FosB homodimer, primary screen, biochemical, fluorescence polarization, TAMRA-CDK5 oligo, single point; purified delta FosB; percent of positive-control signal above neutral wells; 340,000 compounds, 0.99% hits; activation, % at 25 µM; Protein FosB (Mus musculus), P13346;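 active means mean activation above about 17%, with every replicate also reaching it, limit read from the data, passing the limit was not always enough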
# SMARCA2 activ – SMARCA2 (BRM) function activators, primary screen, cell-based, luminescence, high throughput; 370,000 compounds, 1% hits; activation, % at 9.1 µM; MG213 cells, MMTV-luciferase reporter, dexamethasone, overnight; in the data active means activation above about 7.8%;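 further: 0% = vehicle wells and 100% = reference activator wells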
# CDK5 p35 inh – inhibitors of human CDK5/p35 kinase, primary screen, biochemical, single concentration; Recombinant CDK5/p35, ADP-Glo luminescence, 60 min; 330,000 compounds, 0.01% hits; AID 488839, 2010; inhibition, % at 10 µM;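 active means highest replicate inhibition of at least 50% and at least 75% of replicates reaching 50%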;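 further: plate controls were DMSO neutral control for no effect and GW8510 at 10 µM for full effect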
# esBAF inh – Bmi1 luciferase reporter increase in mESCs, primary screen, esBAF inhibitor project, mouse ES cells, Bmi1 luciferase knock-in, single point; 24 h; 100% = twice the neutral-well signal; reporter increase, % at 12.5 µM; 350,000 compounds, 2% hits; in the data active means activation above about 40%;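 further: 0% = median of the plate's neutral control wells and 100% = double that signal; a rise in the Bmi1 reporter signal indicates esBAF inhibition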
# DYRK1A inh – rat Dyrk1A kinase inhibitors, primary screen, biochemical, single point, plate reader. Dual specificity tyrosine-phosphorylation-regulated kinase 1A (Rattus norvegicus), Q63470. ADP-Glo luminescence, NFATc1 peptide. inhibition, % at 12.5 µM. 310,000 compounds, 0.43% hits; in the data active means inhibition above about 50%;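 further: plate controls were vehicle with enzyme for no effect and no enzyme for full effect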
# Rtt109 Vps75 – inhibitors of C. albicans Rtt109/Vps75 HAT, primary screen, biochemical, ThioGlo CoA-SH fluorescence, plate reader | Histone acetyltransferase RTT109 (Candida albicans (strain SC5314 / ATCC MYA-2876)), … | purified Rtt109/Vps75, 4 h | inhibition, % at 34.9 µM | 330,000 compounds, 0.16% hits | AID 540336, 2011;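 active means inhibition of at least 50% in every replicate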
# Target sequence (Q5AAJ8 whole entry, looked up): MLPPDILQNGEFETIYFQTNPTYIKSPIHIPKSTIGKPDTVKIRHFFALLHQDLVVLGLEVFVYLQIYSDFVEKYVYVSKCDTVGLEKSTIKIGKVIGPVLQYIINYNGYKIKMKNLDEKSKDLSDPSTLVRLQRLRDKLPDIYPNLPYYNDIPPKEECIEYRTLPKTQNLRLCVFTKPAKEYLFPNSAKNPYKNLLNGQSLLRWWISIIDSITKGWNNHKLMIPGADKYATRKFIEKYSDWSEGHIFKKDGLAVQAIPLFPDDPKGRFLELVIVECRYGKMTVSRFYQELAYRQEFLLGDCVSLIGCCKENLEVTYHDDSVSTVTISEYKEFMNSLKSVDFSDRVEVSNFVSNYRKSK
# * hit, by the source's call; / = not tested or not shown. Shown are actives, neighbours in structure and some others; about 3.2% of the full set was active somewhere.
SMILES,dFosB act,SMARCA2 activ,CDK5 p35 inh,esBAF inh,DYRK1A inh,Rtt109 Vps75
CC1CCCN(C(=O)c2ccc(Cl)c(S(=O)(=O)N3CCCCCC3)c2)C1 (stereo unspecified),-7,-1,-1,58*,0,-9
Cc1ccc(S(=O)(=O)NCC[C@@H]2CC[C@@H](NC(=O)NC(C)C)[C@@H](CO)O2)cc1,/,/,/,0,/,/
C[C@H]1CN([C@@H](C)CO)S(=O)(=O)c2ccc(C3=CCCC3)cc2O[C@H]1CN(C)C(=O)c1cnccn1,/,/,/,6,/,/
CCc1nnc(NC(=O)C2CCCN(C(=O)c3ccc(Cl)cc3)C2)s1 (stereo unspecified),-5,-1,0,50*,/,-6
CNC[C@@H]1Oc2c(N)cccc2C(=O)N([C@H](C)CO)C[C@@H]1C,/,/,/,-2,/,/
O=C(N[C@H]1CC[C@H](CCNS(=O)(=O)c2ccccc2)O[C@H]1CO)c1cnccn1,/,/,/,3,/,/
O=C1CSC(=S)N1N=Cc1cccc(OCc2ccccc2)c1,/,-1,/,27,/,/
O=C(C[C@@H]1C[C@@H]2c3cc(NC(=O)Cc4ccncc4)ccc3O[C@@H]2[C@@H](CO)O1)NCc1ccccc1,/,/,/,4,/,/
CN1C(=O)c2cc(NC(=O)c3ccccc3Cl)ccc2OC[C@H]2O[C@H](CC(=O)O)CC[C@@H]21,/,/,/,-1,/,/
Cc1ccc(CSc2nc3ccncc3n2CC(=O)Nc2cc(C)cc(C)c2)cc1,-14,-1,1,48*,-2,-5
CC(=O)C(C)Oc1ccc2c3c(c(=O)oc2c1)CCCCC3 (stereo unspecified),-14,6,1,66*,7,4
COc1ccc(S(=O)(=O)N[C@@H]2CC[C@H](CCn3cc(-c4ccccc4F)nn3)O[C@@H]2CO)cc1,/,/,/,7,/,/
N#CCSc1nnc(-c2c[nH]c3ccccc23)o1,4,1,1,/,26,-5
CCC1COCCS(=O)(=O)N1Cc1ccc(C)cc1 (stereo unspecified),3,/,0,-1,3,-20
CCc1ccc(OCC(=O)Nc2ccc(-c3nc4ccccc4o3)c(O)c2)cc1,9,0,1,/,-2,-15
CCC(=O)Nc1ccc2c(c1)C(=O)N(C)C[C@H](OC)[C@@H](C)CN(C(=O)CC1CC1)[C@@H](C)CO2,/,/,/,-3,/,/
CCN(CC)S(=O)(=O)c1cccc(C(=O)Nc2ccc3c(c2)OCO3)c1,0,0,-2,/,-5,-8
COc1ccc(C(=O)C[n+]2cn(C(F)F)c3ccccc32)c(F)c1,-3,4,-1,52*,/,-11
O=C(Nc1ccc(Cc2ccc(NC(=O)Nc3cccnc3)cc2)cc1)Nc1cccnc1,/,-1,/,56*,/,/
O=C(O)CC(c1ccc(Cl)cc1)N1Cc2ccccc2C1=O (stereo unspecified),-4,-1,-1,-10,-2,-7
C[C@H]1CN([C@@H](C)CO)C(=O)CCCn2nncc2CO[C@@H]1CN(C)C(=O)Nc1ccc(F)cc1,/,/,/,6,/,/
CCCC(=O)Nc1ccc2c(c1)C(=O)N(C)[C@@H]1CC[C@H](CC(=O)NCC3CC3)O[C@@H]1CO2,/,/,/,-7,/,/
Cc1noc(C)c1NC(=O)N(C)C[C@@H]1OCCCC[C@H](C)Oc2ccc(NC(=O)Nc3ccc(C(F)(F)F)cc3)cc2C(=O)N([C@@H](C)CO)C[C@@H]1C,/,/,/,-5,/,/
Nc1cc(C(=O)c2ccccc2)ccc1N1CCOCC1,2,-2,0,52*,-1,-9
C[C@@H]1CN([C@@H](C)CO)C(=O)c2cc(-c3cncnc3)cnc2O[C@@H]1CN(C)Cc1ccc(Oc2ccccc2)cc1,/,/,/,-3,/,/
SMILES,dFosB act,SMARCA2 activ,CDK5 p35 inh,esBAF inh,DYRK1A inh,Rtt109 Vps75
COCC(=O)N(C)C[C@@H]1Oc2ncc(C#CCC3CCCC3)cc2C(=O)N([C@H](C)CO)C[C@@H]1C,/,/,/,-9,/,/
N/C(=N\OC(=O)C12CC3CC(CC(C3)C1)C2)c1ccccn1,-4,2,/,75*,-5,-3
C[C@H](CO)N1C[C@H](C)[C@H](CN(C)S(=O)(=O)c2ccc(C#N)cc2)Oc2ncc(C#CCN(C)C)cc2C1=O,/,/,/,1,/,/
O=C(Nc1nccs1)c1ccc(Cl)c(S(=O)(=O)N2CCCCC2)c1,-13,0,-2,42*,0,15
Cc1ccc(C(=O)Nc2ccc3c(c2)OCO3)o1,-12,3,2,48*,-2,5
CCC(=O)N(C)C[C@H]1Oc2ncc(C#CCC(C)C)cc2C(=O)N([C@H](C)CO)C[C@@H]1C,/,/,/,-1,/,/
CCc1cccc(C)c1NC(=O)C1CCCO1 (stereo unspecified),2,0,1,-10,12,0
Cc1ccc(NC(=O)CCOc2ccccc2)cc1,3,3,1,56*,-4,-9
C=CCNc1nnc(SC2CC(=O)N(c3ccc(OC)cc3)C2=O)s1 (stereo unspecified),-5,1,0,-4,7,126*
O=C(NCCCc1ccccc1)c1ccccc1O,5,2,-2,70*,3,4
CSc1nc(-c2ccco2)nn1S(=O)(=O)c1ccc(C)cc1,-4,6,0,6,4,7
CCOc1ccc(-c2n[nH]c(C(=O)NN)c2C)cc1,0,5,1,55*,2,1
Cn1nnnc1SCc1ccc(C(=O)Nc2ccc(Br)cc2)cc1,5,3,-2,72*,3,13
O=C(NCCc1ccccc1)c1cccc(NC(=O)C2CC2)c1,-4,5,1,52*,20,-9
CC(=O)c1ccc(NC(=O)CN2CCCC2)cc1,4,4,1,50*,0,-1
CCc1nnc(NS(=O)(=O)c2ccc(N/C=C\C(=O)c3cccc(OC)c3)cc2)s1,-7,7.9*,-2,/,32,21
O=C(OCC(=O)N1CCCCCC1)c1cccs1,-5,2,0,45*,0,1
O=C(NCC(=O)N1CCN(Cc2ccccc2)CC1)c1cccs1,-1,5,1,49*,/,-19
O=C(Nc1ccc2c(c1)OCO2)c1ccc2nc[nH]c2c1,-1,6,0,49*,0,6
O=C1CC(c2ccccc2)Oc2ccc(Cl)cc21 (stereo unspecified),8,0,0,/,0,-3
CN(C)CCCNC(=O)c1ccc(-c2cc(O)c3ncccc3c2)cc1,46*,3,-2,-2,22,6
C[C@@H]1CCCCO[C@@H](CN(C)C(=O)Nc2ccc3c(c2)OCO3)[C@H](C)CN([C@@H](C)CO)C(=O)c2cc(NC(=O)Nc3ccc(F)cc3)ccc2O1,/,/,/,1,/,/
COc1ccc(S(=O)(=O)N2CCOCC2)cc1NC(=O)CSc1nnc2c(n1)[nH]c1ccccc12,14,-3,1,5,1,-3
